A short description of experiment [1]: anti-His antibody binders, primary screen, artefact control for SMM control protein annotation, biochemical, small-molecule microarray, 635 nm fluorescence (AID 1128).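 Also: score merges feature fluorescence with signal-to-noise for each printed compound spot.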 Particulars: anti-His Alexa647 antibody binding, higher = more signal.
The test system of experiment [2] is Human papillomavirus type 1a E7 protein (residues 1-88). The experiment in a line: HPV1a E7 small-molecule binders, primary screen, biochemical, small-molecule microarray, residues 1-88, 635 nm (AID 1129). Particulars: small-molecule microarray binding, fluorescence 635 nm; higher = more signal.
In experiment [3] the target is Focal adhesion kinase 1 (Homo sapiens) (UniProt Q05397). The experiment in a line: small-molecule microarray binders of FAK, primary screen, biochemical, 635/667 nm fluorescence, BSA, DTT (AID 1130).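 Also: composite of spot emission at 667 nm and signal to noise over triplicate slides.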 As to conditions: PTK2 binding, 635 nm fluorescence, higher = more signal.
For experiment [4], the system named is Fibrinogen (Alexa647-labelled). The experiment in a line: fibrinogen binders on compound microarrays, profiling panel, artefact control for SMM control-protein annotation, biochemical, small-molecule microarray, 635/667 nm fluorescence (AID 1131).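 Also: z-score merges 667 nm fluorescence with per-spot signal-to-noise over triplicate slides.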 As to conditions: fibrinogen-A647 binding fluorescence, higher = more signal.
Experiment [5] concerns the target Follistatin (Homo sapiens) (UniProt P19883). The experiment is described as follows: follistatin binders on small-molecule microarrays, primary screen, biochemical, small-molecule microarray, 635/667 nm fluorescence (AID 1132). As to conditions: FST binding, 635 nm fluorescence, higher = more signal.
Experiment [6] concerns the target Fibroblast growth factor 2 (Homo sapiens) (UniProt P09038). The experiment in a line: FGF2 binders on small-molecule microarrays, primary screen, biochemical, small-molecule microarray, 635/667 nm fluorescence (AID 1133). As to conditions: small-molecule microarray binding, FGF2, fluorescence 635/667; higher = more signal.
The nature of experiment [7]: mitochondrial membrane potential change in A549 cells, profiling panel, cell-based, JC-1 fluorescence, basal, 24 h, 100 nL (AID 1138).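 Also: A549 lung adenocarcinoma cells under basal conditions with no added stimulus; test concentration not given here.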 Particulars: higher = more signal.
A further experiment deals with Lefty1. The experiment in a line: Lefty1 binders on small-molecule microarrays, primary screen, biochemical, small-molecule microarray, 635/667 nm fluorescence (AID 1139). As to conditions: small-molecule microarray binding, fluorescence 635/667; higher = more signal.
The test system of experiment [8] is wheat germ agglutinin (Triticum aestivum), Alexa647-labelled. The experiment is described as follows: wheat germ agglutinin binders on compound microarrays, profiling panel, artefact control for SMM control-protein annotation, biochemical, small-molecule microarray, 635/667 nm fluorescence (AID 1140).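 Also: score merges 667 nm feature emission with signal to noise over triplicate slides.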 Particulars: WGA-A647 binding, 635 nm fluorescence, higher = more signal.

Experiment [9] deals with Luciferin 4-monooxygenase (Photinus pyralis) (UniProt P08659). The experiment in a line: firefly luciferase enzyme inhibitors, primary screen, biochemical, luminescence, purified enzyme, 2006 set (AID 1141).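 Also: cell-free assay with purified firefly luciferase at 100 ng per well in PBS; test concentration not given here.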 As to conditions: SteadyGlo luminescence, 30 min, higher = more signal, called active from +8 up or from −8 down.

The source made the active and inactive calls.

Sequence of Focal adhesion kinase 1 (Homo sapiens) (Q05397 whole entry, looked up): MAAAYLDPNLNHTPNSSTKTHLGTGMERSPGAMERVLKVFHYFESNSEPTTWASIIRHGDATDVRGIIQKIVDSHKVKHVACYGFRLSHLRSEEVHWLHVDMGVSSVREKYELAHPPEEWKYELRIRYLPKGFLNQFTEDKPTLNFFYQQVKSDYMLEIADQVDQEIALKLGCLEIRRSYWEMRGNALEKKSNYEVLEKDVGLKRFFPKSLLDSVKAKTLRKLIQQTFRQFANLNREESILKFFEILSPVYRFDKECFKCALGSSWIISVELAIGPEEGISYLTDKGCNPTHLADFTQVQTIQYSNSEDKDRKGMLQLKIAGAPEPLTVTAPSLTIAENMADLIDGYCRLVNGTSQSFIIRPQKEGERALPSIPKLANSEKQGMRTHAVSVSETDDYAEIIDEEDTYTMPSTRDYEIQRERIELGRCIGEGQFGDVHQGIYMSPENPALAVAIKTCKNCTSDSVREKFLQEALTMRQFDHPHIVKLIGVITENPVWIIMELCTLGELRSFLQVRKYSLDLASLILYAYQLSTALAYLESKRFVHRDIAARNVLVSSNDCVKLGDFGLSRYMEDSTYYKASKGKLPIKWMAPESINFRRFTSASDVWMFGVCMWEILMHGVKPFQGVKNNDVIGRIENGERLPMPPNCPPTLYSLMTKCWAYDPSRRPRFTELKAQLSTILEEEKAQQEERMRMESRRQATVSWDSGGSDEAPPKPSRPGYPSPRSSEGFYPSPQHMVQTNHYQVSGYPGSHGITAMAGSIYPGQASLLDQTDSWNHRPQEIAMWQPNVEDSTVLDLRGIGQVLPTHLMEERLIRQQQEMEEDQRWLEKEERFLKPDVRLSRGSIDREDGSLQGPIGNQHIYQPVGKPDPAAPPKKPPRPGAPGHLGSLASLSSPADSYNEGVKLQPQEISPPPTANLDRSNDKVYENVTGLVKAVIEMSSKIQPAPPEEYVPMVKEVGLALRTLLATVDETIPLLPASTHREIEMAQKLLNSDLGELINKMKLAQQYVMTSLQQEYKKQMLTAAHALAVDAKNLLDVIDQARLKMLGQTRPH
Sequence of Follistatin (Homo sapiens) (P19883 whole entry, looked up): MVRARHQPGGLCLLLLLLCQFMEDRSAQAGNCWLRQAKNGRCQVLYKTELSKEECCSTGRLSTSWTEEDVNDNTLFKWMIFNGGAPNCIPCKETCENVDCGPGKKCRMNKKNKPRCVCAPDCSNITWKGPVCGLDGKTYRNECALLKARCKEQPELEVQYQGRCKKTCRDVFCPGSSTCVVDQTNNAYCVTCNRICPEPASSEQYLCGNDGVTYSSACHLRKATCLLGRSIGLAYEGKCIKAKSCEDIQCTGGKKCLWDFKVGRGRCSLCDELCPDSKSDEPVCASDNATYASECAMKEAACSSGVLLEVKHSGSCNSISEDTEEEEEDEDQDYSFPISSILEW
Sequence of Fibroblast growth factor 2 (Homo sapiens) (P09038 whole entry, looked up): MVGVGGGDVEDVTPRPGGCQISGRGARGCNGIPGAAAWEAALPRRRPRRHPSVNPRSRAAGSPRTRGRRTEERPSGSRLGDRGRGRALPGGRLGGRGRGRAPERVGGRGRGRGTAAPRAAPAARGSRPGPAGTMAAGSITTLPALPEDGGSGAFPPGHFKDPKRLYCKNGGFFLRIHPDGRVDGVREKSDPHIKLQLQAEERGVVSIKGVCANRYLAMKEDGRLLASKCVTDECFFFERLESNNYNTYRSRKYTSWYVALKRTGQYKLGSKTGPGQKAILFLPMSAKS
Sequence of Luciferin 4-monooxygenase (Photinus pyralis) (P08659 whole entry, looked up): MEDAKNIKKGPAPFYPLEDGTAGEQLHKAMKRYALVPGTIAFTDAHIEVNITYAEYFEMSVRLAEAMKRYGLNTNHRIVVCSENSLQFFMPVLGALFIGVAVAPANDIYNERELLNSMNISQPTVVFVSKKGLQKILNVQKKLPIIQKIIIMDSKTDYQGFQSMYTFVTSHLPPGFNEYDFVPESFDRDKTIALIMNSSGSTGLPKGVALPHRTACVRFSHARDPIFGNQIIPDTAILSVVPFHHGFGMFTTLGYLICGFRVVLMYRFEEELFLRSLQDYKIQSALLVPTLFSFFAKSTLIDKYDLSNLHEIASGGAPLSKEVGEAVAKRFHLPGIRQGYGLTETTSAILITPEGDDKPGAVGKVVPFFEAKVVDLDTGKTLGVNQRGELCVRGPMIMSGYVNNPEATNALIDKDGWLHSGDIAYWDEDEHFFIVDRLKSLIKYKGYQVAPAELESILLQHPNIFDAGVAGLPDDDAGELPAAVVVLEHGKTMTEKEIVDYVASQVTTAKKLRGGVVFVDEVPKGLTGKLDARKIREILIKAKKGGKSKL

With `COC(=O)[C@@]1(Cc2ccccc2)[C@H]2c3cc(C(=O)N(C)C)n(Cc4ccc(S(C)(=O)=O)cc4)c3C[C@H]2CN1C(=O)c1ccccc1`, the composite z-score in experiment [1] was 3.21; in experiment [2] it was 0.884; in experiment [3], 1.31; in experiment [4] it was 0.989; in experiment [5], -0.0741; in experiment [6], -0.277. For the same molecule, the composite z-score with Lefty1 was -0.367; in experiment [8] it was 1.13. In addition, the z-score is -0.699 in experiment [7] and 1.6 (inactive) in experiment [9].
In the case of `COc1cc(C(O)C2C=CC3C(=O)N(c4ccccc4)C(=O)C3N2Nc2ccccc2)cc(OC)c1OC` (stereo not given), the composite z-score in experiment [1] is 1.04; in [2] it was 1.21; in [3] it was 0.655; in experiment [4] it was 1; in experiment [5], 1.14; in experiment [6], -0.085. Besides, the figures for the composite z-score (in the experiment on Lefty1; in [8]) were -0.383 and 1.24, respectively. The z-score in experiment [7] is -0.193; in experiment [9], -0.171 (inactive).
Regarding `COc1ccc([Si](C)(C)[C@H]2[C@H](CCO)O[C@@]3(C(=O)N(Cc4ccc(NC(=O)[C@H](C)O)cc4)c4ccccc43)[C@@H]2C)cc1`, the composite z-score was 1.4 in experiment [1]; 1.23 in experiment [2]; 0.382 in [3]; 0.68 in experiment [4]; 0.728 in experiment [5]; 0.634 in experiment [6]. Besides, the figures for the composite z-score (in the experiment on Lefty1; in experiment [8]) were 0.568 and 0.355, respectively. Further, the values for the z-score in [7] and in [9] were -1.45 and -0.234 (inactive), respectively.
On to `NC(=O)N1C(=O)C2C(C1=O)C1C=C(CCCO)C2C(c2ccc(CN3CCCC3)cc2)N1Cc1cc2c(cc1Br)OCO2` (stereo not given), for which the composite z-score is 0.197 in experiment [1]; -0.445 in experiment [2]; -0.214 in experiment [3]; -0.713 in experiment [4]; 0.583 in [5]; 1.2 in [6]. Besides, the results for the composite z-score (in the experiment with Lefty1; in experiment [8]) were 0.117 and -0.419, respectively. Further, the results for the z-score in [7] and in experiment [9] were -0.193 and 0.542 (inactive), respectively.
Take `O=C(NC1CC1)[C@@H]1c2ccccc2C(=O)N(Cc2ccc(OC(F)(F)F)cc2)[C@H]1c1ccc(CO)cc1`: the composite z-score in experiment [1] was -0.0809; in [2], 0.836; in [3] it was 0.234; in experiment [4], -1.39; in experiment [5] it was 0.664; in [6] it was 0.668. The composite z-score was found to be 0.39 with Lefty1 and 0.331 in experiment [8]. In addition, the results for the z-score in experiment [7] and in experiment [9] were 1.39 and 1.12 (inactive), respectively.
As for `COc1ccc(C(O)C2C=CC3C(=O)N(c4ccccc4)C(=O)C3N2Nc2ccc([N+](=O)[O-])cc2)c2ccccc12` (stereo not given), the composite z-score in experiment [1] worked out at 0.57; in [2], 1.25; in [3], 0.846; in experiment [4], 1; in [5], 0.91; in experiment [6], 0.54. The composite z-score in the experiment on Lefty1 amounted to 0.0679; in [8], 1.21. Also, the z-score in [7] is -1.56; in experiment [9], 1.19 (inactive).
With `CN(C)CCCC[C@@H]1NC(=O)[C@H]2C[C@@H](C(=O)O)[C@@H](c3ccc(O)cc3)N2C1=O`, the composite z-score worked out at 3.85 in experiment [1]; 1.31 in experiment [2]; 1.99 in experiment [3]; 1.04 in [4]; 1.52 in [5]; 1.83 in experiment [6]. Besides, the composite z-score was 1.63 with Lefty1 and 1.65 in experiment [8]. Also, the z-score in experiment [7] was -0.447; in experiment [9] it was -0.367 (inactive).
Regarding `O=C1C2C=CC(C(O)C3CCCCC3)N(n3cnnc3)C2C(=O)N1Cc1ccccc1` (stereo not given), the composite z-score in experiment [1] is -0.526; in experiment [2] it was 1.17; in [3], 0.377; in experiment [4], 0.983; in experiment [5], 1.26; in experiment [6], 0.287. The composite z-score in the experiment on Lefty1 turned out to be 1.27; in experiment [8], 1.26. Further, the z-score is -1.96 in experiment [7] and 1.54 (inactive) in [9].
As to `Cc1ccc(S[C@]2(C(=O)NCCCN(C)C)CC(=O)N(C3Cc4ccccc4C3)[C@@H]2c2ccc(CO)cc2I)cc1`, the composite z-score in experiment [1] was 0.0192; in experiment [2], 0.132; in [3], -0.0489; in experiment [4] it was 0.493; in [5], 0.135; in [6], -0.813. Further, the composite z-score in the experiment with Lefty1 is -0.515; in experiment [8], 0.0805. Besides, the z-score in experiment [7] was -0.522; in experiment [9], -0.222 (inactive).
On to `O=C(O)[C@H](Cc1ccccc1)n1cc(C2(O)CCCCC2)nn1`, for which the composite z-score amounted to 0.689 in experiment [1]; 0.357 in experiment [2]; 0.736 in experiment [3]; 0.52 in experiment [4]; 0.142 in experiment [5]; 0.278 in experiment [6]. Also, the results for the composite z-score (in the experiment on Lefty1; in experiment [8]) were 0.676 and 0.0402, respectively. The z-score in experiment [7] was -0.141; in experiment [9] it was -0.0102 (inactive).
As for `Cc1ccc(N2C(=O)c3ccccc3[C@](C)(C(=O)NCCCN(C)C)[C@@H]2c2ccc(CO)cc2)nc1`, the composite z-score in experiment [1] is -0.479; in [2], -0.254; in experiment [3], 0.304; in experiment [4], -0.18; in experiment [5], 0.351; in experiment [6], -1.21. Besides, the composite z-score is -0.28 with Lefty1 and -0.0926 in experiment [8]. In addition, the z-score is 0.361 in [7] and -0.156 (inactive) in [9].
Take `NC(=O)NCC#Cc1ccc2c(c1)[C@]1(C(=O)N2)[C@H](c2ccc(OCCO)cc2)N2[C@H](c3ccccc3)[C@H](c3ccccc3)OC(=O)[C@H]2[C@@H]1C(=O)O`: the composite z-score in [1] is 1.21; in [2], -1.59; in [3], -0.333; in experiment [4] it was 0.755; in experiment [5], -0.044; in [6] it was -0.498. Further, the composite z-score with Lefty1 was -0.601; in experiment [8], 1.22. For the same molecule, the z-score in experiment [7] was -1.15; in experiment [9], -1.6 (inactive).
As for `COc1ccc(C(=O)Nc2cccc(CN3C(=O)[C@@]4(O[C@@H](CC(=O)N5CCC[C@H]5CO)[C@H]([Si](C)(C)c5ccc(OC)cc5)[C@H]4C)c4ccccc43)c2)cc1`, the composite z-score in experiment [1] was 1.39; in [2] it was 1.03; in experiment [3], 0.988; in [4], 0.875; in experiment [5], 1.08; in experiment [6], 1.1. The composite z-score in the experiment on Lefty1 was determined as 0.703; in experiment [8] it was 0.7. Moreover, the results for the z-score in experiment [7] and in experiment [9] were 1.53 and -0.599 (inactive), respectively.
Turning to `CCCCC(=C=CC[C@H](O)c1ccc(CO)o1)CCO`, the composite z-score in experiment [1] was 0.149; in [2], 0.661; in [3], 0.323; in experiment [4] it was -0.884; in experiment [5], 0.986; in experiment [6], 0.662. Also, the composite z-score amounted to 0.738 with Lefty1 and 0.0416 in experiment [8]. Also, the results for the z-score in experiment [7] and in experiment [9] were 0.164 and -0.783 (inactive), respectively.

Values taken from PubChem BioAssay.
